The values that follow come from PubChem BioAssay.

For part of these data: Entries with a potency or affinity are not part of this list. Calls of active or inactive are those of the source.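 Rule for the calls, unless noted: active = dose curve with midpoint inside tested range, moderate steepness, plateau gap beyond fit error, low compound glow and bead-link interference; inactive = the rest.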

In assay [1] the target is Cell division control protein 42 homolog (Homo sapiens) (UniProt P60953). As to the kind of experiment: activated mutant Cdc42 GTP-binding inhibitors, dose response, biochemical, multiplex bead flow cytometry, Bodipy-FL-GTP (AID 1333;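 active = fitted half-maximal concentration within the tested dose range, moderate curve steepness, a statistically real signal drop, and little compound fluorescence or tag-binding interference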). On the technique in general: A flow cytometer gives signals particle by particle.
For assay [2] the target is unchanged. The assay can be described thus: wildtype Cdc42 GTP-binding inhibitors, dose response, biochemical, multiplex bead flow cytometry, Bodipy-FL-GTP (AID 1334;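 active = fitted half-maximal concentration within the tested range, moderate curve steepness, significant signal drop, and little compound fluorescence or bead-linkage interference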). The following applies: bead-based flow cytometry, Bodipy-FL-GTP binding to GST-Cdc42; at 100 µM (top of the series) unless noted.
Assay [3] deals with GTPase HRas (Homo sapiens) (UniProt P01112). As to the kind of experiment: inhibitors of GTP binding to wildtype Ras, dose response, biochemical, multiplex bead flow cytometry (AID 1335;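 active = fitted half-maximal concentration within 10 nM to 100 µM, steepness 0.5 to 2, significant signal drop, low assay interference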). The following applies: bead-based flow cytometry, Bodipy-GTP binding to GST-Ras; at 100 µM (top of the series) unless noted.
In assay [4] the test system is Ras-related protein Rab-7a (dog), GTP binding. As to the kind of experiment: Rab7 GTP binding inhibitors, potency, dose response, biochemical, wildtype, multiplex bead flow cytometry (AID 1336; call rule not given here).
For assay [5], the target named is Ras-related C3 botulinum toxin substrate 1 (Homo sapiens) (UniProt P63000). The assay can be described thus: wildtype Rac1 GTP binding inhibitors, dose response, biochemical, multiplex bead flow cytometry (AID 1340). The following applies: GST-Rac1 beads, Bodipy-FL-GTP binding; at 100 µM (top of the series) unless noted.
Assay [6] concerns the target GTPase HRas (Homo sapiens) (UniProt P01112). As to the kind of experiment: activated Ras mutant GTP binding inhibitors, dose response, biochemical, multiplex bead flow cytometry (AID 1341;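 active = dose-response curve with midpoint inside the tested range, moderate steepness, significant amplitude and little compound fluorescence or bead-attachment interference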;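 note: GST-tagged constitutively activated Ras mutant immobilized on beads and multiplexed with other GTPases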).

Chain of Cell division control protein 42 homolog (Homo sapiens) (P60953 whole entry, looked up): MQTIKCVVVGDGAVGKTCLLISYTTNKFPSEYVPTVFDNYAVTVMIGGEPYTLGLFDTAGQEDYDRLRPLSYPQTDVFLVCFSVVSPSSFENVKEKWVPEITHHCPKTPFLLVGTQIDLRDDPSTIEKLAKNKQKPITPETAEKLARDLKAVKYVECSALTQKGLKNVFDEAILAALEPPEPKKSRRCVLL
Chain of GTPase HRas (Homo sapiens) (P01112 whole entry, looked up): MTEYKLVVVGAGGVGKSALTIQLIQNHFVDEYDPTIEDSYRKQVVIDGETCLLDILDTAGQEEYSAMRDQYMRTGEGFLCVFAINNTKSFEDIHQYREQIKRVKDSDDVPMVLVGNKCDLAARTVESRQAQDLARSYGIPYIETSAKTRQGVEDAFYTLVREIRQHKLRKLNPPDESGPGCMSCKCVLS

Take `Oc1c(C=Nc2cccc3cccnc23)sc2ccccc12`: the result in assay [1], in assay [4] and in assay [6] was inactive. For the same compound, in assay [2], the fluorescence, percent of control (lower = inhibition) amounted to 93.4%. For the same compound, in assay [3], the GTP binding, percent of control turned out to be 177%. The compound further yielded a GTP binding signal, raw median fluorescence (lower = inhibition) (MCF (arbitrary fluorescence units)) in assay [5] of 199.

For the compound `COc1ccc(OCC(=O)Nc2nonc2NC(=O)COc2ccc(OC)cc2)cc1`, the result in assay [1], in assay [4] and in assay [6] was inactive. Besides, the fluorescence, percent of control (lower = inhibition) in assay [2] is 38.2%. For the same compound, the GTP binding, percent of control in assay [3] was determined as 79.5%. The same compound returned a GTP binding signal, raw median fluorescence (lower = inhibition) (MCF (arbitrary fluorescence units)) in assay [5] of 234.

On to `COc1cccc(NC(=O)NCCCN2CCN(c3ccc(F)cc3)CC2)c1`, for which the call in assay [1], in assay [4] and in assay [6] was inactive. Besides, in assay [2], the fluorescence, percent of control (lower = inhibition) came out at 40.4%. The GTP binding, percent of control in assay [3] was determined as 84.6%. The GTP binding signal, raw median fluorescence (lower = inhibition) (MCF (arbitrary fluorescence units)) in assay [5] amounted to 255.

As to `CCOC(=O)Cn1nnnc1CN(Cc1cccs1)Cc1cc2cc(C)cc(C)c2[nH]c1=O`, the compound was classed as inactive in assay [1], in assay [4] and in assay [6]. Further, the fluorescence, percent of control (lower = inhibition) in assay [2] is 81.6%. Also, the GTP binding, percent of control in assay [3] came to 161%. This compound displayed a GTP binding signal, raw median fluorescence (lower = inhibition) (MCF (arbitrary fluorescence units)) in assay [5] of 171.

For the compound `CC(C)OCCCn1c(=NC(=O)c2ccncc2)c(C#N)cc2c(=O)n3ccccc3nc21`, the call in assay [1], in assay [4] and in assay [6] was inactive. Also, in assay [2], the fluorescence, percent of control (lower = inhibition) amounted to 88.2%. The GTP binding, percent of control in assay [3] was determined as 160%. The compound further had a GTP binding signal, raw median fluorescence (lower = inhibition) (MCF (arbitrary fluorescence units)) in assay [5] of 161.

As for `COc1ccc(-c2noc(CCC(=O)N3CCN(c4cc(C)ccc4C)CC3)n2)cc1`, the result in assay [1], in assay [4] and in assay [6] was inactive. For the same compound, the fluorescence, percent of control (lower = inhibition) in assay [2] turned out to be 25.4%. Further, in assay [3], the GTP binding, percent of control is 76%. In assay [5], this compound had a GTP binding signal, raw median fluorescence (lower = inhibition) (MCF (arbitrary fluorescence units)) of 195.

With `Cc1ccc(CS(=O)(=O)c2ccccc2-c2nnc(-c3ccc(Cl)cc3)o2)cc1`, the outcome in assay [1], in assay [4] and in assay [6] was inactive. The fluorescence, percent of control (lower = inhibition) in assay [2] came out at 88.2%. The compound further showed a GTP binding, percent of control in assay [3] of 156%. In assay [5], this compound displayed a GTP binding signal, raw median fluorescence (lower = inhibition) (MCF (arbitrary fluorescence units)) of 181.

Turning to `Cc1nnc(N2CCOCC2)c2nn(-c3cccc(Cl)c3)c(C)c12`, the outcome in assay [1], in assay [4] and in assay [6] was inactive. Further, in assay [2], the fluorescence, percent of control (lower = inhibition) is 204%. Moreover, the GTP binding, percent of control in assay [3] was 209%. In assay [5], the GTP binding signal, raw median fluorescence (lower = inhibition) (MCF (arbitrary fluorescence units)) was 306.

For `O=C(C#Cc1ccccc1F)c1ccc([N+](=O)[O-])cc1`, the call in assay [1], in assay [4] and in assay [6] was inactive. In addition, in assay [2], the fluorescence, percent of control (lower = inhibition) turned out to be 49.8%. In addition, the GTP binding, percent of control in assay [3] came to 179%. In assay [5], this compound showed a GTP binding signal, raw median fluorescence (lower = inhibition) (MCF (arbitrary fluorescence units)) of 104.

For `CC(C)Sc1nc(-c2ccccc2)cc(=O)[nH]1`, the compound was classed as inactive in assay [1], in assay [4] and in assay [6]. Further, the fluorescence, percent of control (lower = inhibition) in assay [2] was 88.8%. For the same compound, the GTP binding, percent of control in assay [3] worked out at 156%. For the same compound, the GTP binding signal, raw median fluorescence (lower = inhibition) (MCF (arbitrary fluorescence units)) in assay [5] came to 170.

As for `CCN=C1S/C(=C\c2ccc(OC)c(OCC)c2)C(=O)N1CC`, the compound was called inactive in assay [1], in assay [4] and in assay [6]. Further, the fluorescence, percent of control (lower = inhibition) in assay [2] was determined as 50.8%. Also, in assay [3], the GTP binding, percent of control worked out at 60.4%. Also, the GTP binding signal, raw median fluorescence (lower = inhibition) (MCF (arbitrary fluorescence units)) in assay [5] turned out to be 213.

As for `N#C/C(=C\c1ccncc1)c1nc2ccccc2[nH]1`, the compound was classed as inactive in assay [1], in assay [4] and in assay [6]. Moreover, the fluorescence, percent of control (lower = inhibition) in assay [2] was found to be 31%. For the same compound, the GTP binding, percent of control in assay [3] was 81.6%. Moreover, the GTP binding signal, raw median fluorescence (lower = inhibition) (MCF (arbitrary fluorescence units)) in assay [5] came to 273.

For `CC1=C(C)CC(C(=O)c2cc(C)ccc2C)C(C(=O)O)C1` (stereo not given), the outcome in assay [1], in assay [4] and in assay [6] was inactive. The fluorescence, percent of control (lower = inhibition) in assay [2] was determined as 57.3%. Moreover, the GTP binding, percent of control in assay [3] was determined as 88.3%. In assay [5], this compound registered a GTP binding signal, raw median fluorescence (lower = inhibition) (MCF (arbitrary fluorescence units)) of 31.

Take `O=C(O)c1ccc(N2C(=O)/C(=C/c3ccc(-c4ccc([N+](=O)[O-])cc4)o3)C=C2c2ccccc2)cc1`: the call in assay [1], in assay [4] and in assay [6] was inactive. The fluorescence, percent of control (lower = inhibition) in assay [2] was found to be 33.9%. The same compound had a GTP binding, percent of control in assay [3] of 77.4%. This compound also had a GTP binding signal, raw median fluorescence (lower = inhibition) (MCF (arbitrary fluorescence units)) in assay [5] of 179.

As to `COc1ccc(OC)c(Nc2nc(-c3sc(N)nc3C)cs2)c1`, the result in assay [1], in assay [4] and in assay [6] was inactive. Further, in assay [2], the fluorescence, percent of control (lower = inhibition) turned out to be 32.7%. The GTP binding, percent of control in assay [3] is 72.6%. Further, the GTP binding signal, raw median fluorescence (lower = inhibition) (MCF (arbitrary fluorescence units)) in assay [5] worked out at 179.
